Results reported in PubChem BioAssay (NCI).
The panel holds about 83,000 compounds, 20% with a hit somewhere; the sample as a whole holds those more often.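 For each line, cells grew in 96-well plates with the test compound present at a single concentration for 48 hours.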 A number with no mark means an inactive call. Activity calls are given as the source filed them. Rule for the calls: active = growth percent below 10; inactive = the rest.

System: A498 renal
Experiment: NCI-60 one-dose screen, 48 h (100 = growth as untreated, 0 = no growth, -100 = all killed)
Conditions: 10 µM unless noted

SMILES	growth
O=C1C=CC2(NN=C(c3ccccc3)N2c2ccc(Cl)cc2)c2cccc(O)c21 (centres undefined)	91.3%
CNC(=O)c1ccc(Nc2ncc(C(F)(F)F)c(NCc3nccnc3N(C)S(C)(=O)=O)n2)cc1	-42.2% (active)
CN(C)C/C=C/C(=O)Nc1cc2c(Nc3ccc(F)c(Cl)c3)ncnc2cc1O[C@H]1CCOC1	-40.4% (active)
COc1cc(Nc2c(C#N)cnc3cc(OCCCN4CCN(C)CC4)c(OC)cc23)c(Cl)cc1Cl	78.3%
Cc1oc2c(C(=O)N/N=C\c3ccc(O)cc3O)c[nH]c2c1C	44.6%
COc1c(OCCCN2CCOCC2)ccc2c3n(c(=NC(=O)c4cnc(N)nc4)nc12)CCN3	-60.7% (active)
c1cn2cc(-c3ccc4cn[nH]c4c3)nc(Nc3ccc(N4CCOCC4)cc3)c2n1	68.7%
CN1CCN(CCOc2cc(OC3CCOCC3)c3c(Nc4c(Cl)ccc5c4OCO5)ncnc3c2)CC1	49.4%
O=C(Cc1ccc(-c2ccc(OCCN3CCOCC3)cc2)cn1)NCc1ccccc1	1.26% (active)
COc1ccc(F)c(F)c1C(=O)c1cnc(NC2CCN(S(C)(=O)=O)CC2)nc1N	-53.4% (active)
CCOc1ccc(N=C(C)Nc2ccc(OCC)cc2)cc1	100%
C[C@@H]1COC(Nc2ccc3ncnc(Nc4ccc(OCc5nccs5)c(Cl)c4)c3c2)=N1	22.5%
CCCCCC(=O)OCc1ccc(Cl)c(Cl)c1	92.6%
C=CC(=O)Nc1cccc(Oc2nc(Nc3ccc(N4CCN(C)CC4)cc3)nc3ccsc23)c1	33.6%
